Laboratory results: PubChem BioAssay
Active and inactive are the calls of the source.

Columns and labels:
Albumin (Bos taurus) = Albumin (Bos taurus) (UniProt P02769); experiment: bovine serum albumin binders on microarray, profiling panel, artefact control for SMM control protein annotation, biochemical, small-molecule microarray, Alexa647 label, 635/667 nm fluorescence (AID 1118); settings: BSA-A647 binding, fluorescence 635 nm, higher = more signal;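 note: score merges 667 nm emission intensity and signal-to-noise per printed compound spot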
Chain of Albumin (Bos taurus) (P02769 whole entry, looked up): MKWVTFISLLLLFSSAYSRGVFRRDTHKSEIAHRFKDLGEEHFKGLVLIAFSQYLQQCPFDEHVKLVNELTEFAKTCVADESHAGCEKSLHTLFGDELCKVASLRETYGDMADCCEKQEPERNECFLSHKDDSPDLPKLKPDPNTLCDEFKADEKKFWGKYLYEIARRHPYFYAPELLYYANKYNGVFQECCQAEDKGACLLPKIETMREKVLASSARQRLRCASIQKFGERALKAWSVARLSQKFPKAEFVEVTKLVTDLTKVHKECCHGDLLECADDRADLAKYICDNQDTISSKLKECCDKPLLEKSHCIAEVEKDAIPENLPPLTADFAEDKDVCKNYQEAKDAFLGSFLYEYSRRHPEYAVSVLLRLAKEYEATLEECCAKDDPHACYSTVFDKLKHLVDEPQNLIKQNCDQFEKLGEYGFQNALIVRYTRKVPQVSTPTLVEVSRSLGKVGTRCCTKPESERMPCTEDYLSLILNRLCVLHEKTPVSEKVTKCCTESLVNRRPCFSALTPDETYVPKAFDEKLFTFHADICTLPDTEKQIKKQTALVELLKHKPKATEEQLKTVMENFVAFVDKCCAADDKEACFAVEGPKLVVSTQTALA

[1] = small-molecule microarray binders of probe aXIP, primary screen, biochemical, NeuroSMM set, 635/667 nm fluorescence (AID 1119); settings: higher = more signal, called active from +8 up or from −8 down;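 note: probe is the protein aXip251-270 applied at 1 µg/mL to compound-printed slides; binding of probe to printed compounds measured as 667 nm fluorescence plus signal to noise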
[2] = small-molecule binders of probe aNOTCH3, primary screen, biochemical, small-molecule microarray, 635/667 nm fluorescence (AID 1120); settings: higher = more signal;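 note: probe is a biotin-tagged antibody raised against NOTCH3 rather than NOTCH3 protein; score merges spot fluorescence near 667 nm with spot signal to noise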
[3] = small-molecule binders of probe aNOTCH2, primary screen, biochemical, small-molecule microarray, 635/667 nm fluorescence (AID 1121); settings: higher = more signal;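 note: score merges feature fluorescence read at 667 nm with its signal to noise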
[4] = target: Carbonic anhydrase 2 (Homo sapiens) (UniProt P00918); experiment: CAII small-molecule binders, profiling panel, biochemical, small-molecule microarray, Alexa647-labelled CAII (AID 1122); settings: CAII-A647 binding fluorescence, higher = more signal
[5] = COS7 lysate on small-molecule microarray, probe aHis, 635 nm (AID 1123); settings: COS7 cell lysate, fluorescence, higher = more signal;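 note: z-score combines 667nm fluorescence intensity with signal-to-noise per printed compound spot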
[6] = compound binding in COS7 lysate, probe aLAP1, primary screen, cell lysate, small-molecule microarray (AID 1124); settings: probe aLAP1, fluorescence, higher = more signal;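 note: lysate comes from COS7 cells expressing LAP1 and is applied at 0.3 µg/mL; score merges spot fluorescence near 667 nm with signal-to-noise over triplicate slides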
Sam68 (KHDRBS1) = experiment: Sam68 small-molecule binders, primary screen, biochemical, small-molecule microarray, 635 nm fluorescence (AID 1125); settings: small-molecule microarray binding, higher = more signal;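 note: score merges 667 nm channel intensity with signal to noise over triplicate slides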
[7] = test system: Chordin-like protein 2 (CHRDL2); experiment: CHRDL2 small-molecule binders, primary screen, biochemical, small-molecule microarray, 635 nm fluorescence (AID 1126); settings: small-molecule microarray binding, fluorescence 635 nm; higher = more signal;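 note: printed compound slides probed with Chrdl2 protein at 4 µg/mL for 1 h at 4 C; score merges 667 nm emission intensity with signal to noise over three replicate slides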
[8] = target: Concanavalin-A (Canavalia ensiformis) (UniProt P02866); experiment: ConA small-molecule binders, primary screen, artefact control for SMM control protein annotation, biochemical, small-molecule microarray, Alexa647 label, 635 nm (AID 1127); settings: ConA-A647 binding fluorescence, higher = more signal;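 note: z combines 667 nm emission intensity with signal-to-noise across three replicate slides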
Chain of Concanavalin-A (Canavalia ensiformis) (P02866 whole entry, looked up): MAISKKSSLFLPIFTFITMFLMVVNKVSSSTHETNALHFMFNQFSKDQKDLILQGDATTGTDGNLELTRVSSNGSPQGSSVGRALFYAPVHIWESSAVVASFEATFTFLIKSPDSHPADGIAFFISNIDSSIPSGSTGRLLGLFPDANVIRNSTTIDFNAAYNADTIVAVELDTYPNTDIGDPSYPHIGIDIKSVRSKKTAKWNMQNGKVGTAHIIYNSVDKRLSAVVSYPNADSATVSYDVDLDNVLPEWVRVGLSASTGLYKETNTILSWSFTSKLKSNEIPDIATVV

Row | SMILES | composite z-score (Albumin (Bos taurus)) | composite Z-score [1] | composite z-score [2] | composite z-score [3] | composite z-score [4] | composite z-score [5] | composite z-score [6] | composite z-score (Sam68 (KHDRBS1)) | composite z-score [7] | composite z-score [8]
1 | C=CCOC(=O)[C@@H]1[C@H]2C(=O)O[C@H](c3ccccc3)[C@H](c3ccccc3)N2[C@H](c2ccc(OCCOC(=O)[C@H]3C[C@H]4C(=O)N[C@@H](CCCCNC(C)=O)C(=O)N4[C@H]3c3ccc(O)cc3)cc2)[C@@]12C(=O)Nc1ccc(I)cc12 | -0.239 | 0.396 (inactive) | 0.0222 | -0.0662 | 0.374 | 0.877 | 0.278 | 1.28 | 1.15 | 0.499
2 | CC(=O)NCCCC[C@@H]1NC(=O)[C@H]2C[C@@H](C(=O)NCCCCCCN(C)C)[C@@H](c3ccc(O)cc3)N2C1=O | -0.546 | 1.44 (inactive) | 0.029 | -0.0626 | 0.365 | 2.16 | -0.1 | 1.31 | 1.09 | 1.18
3 | CO[C@H]1COC(=O)[C@@H](C)COC(=O)[C@H](Cc2ccccc2)NC(=O)CC=C[C@H]1C | -0.73 | 0.0953 (inactive) | -0.208 | -0.223 | -0.315 | -0.557 | -0.399 | 0.294 | 1.48 | -0.268
4 | O=C(NCC(O)CO)[C@]1(Cc2ccccc2)N=C(c2ccc(OCCCO)cc2)O[C@@H]1c1ccccc1 (stereo not given in full) | 0.974 | 0.749 (inactive) | 0.101 | 0.257 | 0.366 | 3.43 | 0.634 | 1.03 | -1.93 | 0.922
5 | CCc1cccc(NC(=O)O[C@H]2[C@H](OC(=O)Nc3ccccc3)[C@@H](OC(=O)Nc3ccccc3)[C@@H](OC)O[C@@H]2CO)c1 | 0.819 | -0.477 (inactive) | 0.163 | -0.0527 | 0.806 | 2.69 | 0.421 | 1.29 | -0.061 | 1.14
6 | COCCOC(=O)N1C(=O)[C@@]2(c3ccccc31)[C@H](C(=O)N1CCc3cc(OC)c(OC)cc3C1)[C@H]1C(=O)O[C@H](c3ccccc3)[C@H](c3ccccc3)N1[C@@H]2c1ccccc1OCCO | 0.484 | 0.497 (inactive) | 0.0556 | -0.0607 | 0.441 | 1.24 | 0.0221 | 1.3 | 0.107 | 1.17
7 | CO[C@H]1COC(=O)[C@@H](Cc2ccccc2)NC(=O)[C@@H](C)COC(=O)CC=C[C@@H]1C | -1.03 | -0.179 (inactive) | -0.095 | -0.14 | -0.498 | -0.875 | -0.422 | -0.0602 | 1.24 | -0.773
8 | CCCCCCc1nc(-c2cc(C)c(OC)c(C)c2)cc2c1[Si](C(C)C)(C(C)C)O[C@H]2c1ccccc1 | -0.0154 | -0.315 (inactive) | -0.194 | -0.0191 | -0.398 | -0.301 | -0.136 | -0.728 | -0.182 | -0.152
9 | O=C1O[C@@H](c2ccccc2)[C@@H](c2ccccc2)N2[C@@H](c3ccc(O)cc3)[C@]3(C(=O)Nc4ccc(C#CC5(O)CCCCCC5)cc43)[C@@H](C(=O)Nc3nc4ccccc4s3)[C@H]12 | 0.839 | 0.751 (inactive) | 0.173 | 0.0943 | 0.0181 | 1.95 | 0.807 | 1.35 | 0.896 | 1.08
10 | COc1cc2c(cc1OC)CN(C(=O)[C@H]1[C@@H]3C(=O)O[C@@H](c4ccccc4)[C@@H](c4ccccc4)N3[C@@H](c3ccc(O)cc3)[C@]13C(=O)Nc1ccc(C#CC4(O)CCCCCC4)cc13)CC2 | 0.693 | 1.04 (inactive) | 0.974 | 0.286 | 0.774 | 3.61 | 0.876 | 1.29 | 1.24 | 1.13
11 | CCC(=O)[C@]12O[C@@]3([C@@H]4C(=O)OCC[C@@H]41)N(CC)C(C)=C(C(=O)OC)[C@@H](c1ccccc1)N3C2=O | -0.499 | -0.302 (inactive) | -0.122 | -0.157 | 0.828 | -0.68 | 0.448 | -0.516 | 0.841 | -0.0306
12 | C=CCNC(=O)[C@H]1[C@@H]2C(=O)O[C@@H](c3ccccc3)[C@@H](c3ccccc3)N2[C@@H](c2ccccc2OCCO)[C@]12C(=O)N(C(=O)OCCOC)c1ccc(C#CCNC(N)=O)cc12 | 0.676 | -0.0888 (inactive) | 0.0379 | -0.101 | 0.555 | 1.94 | 1.3 | 1.29 | -0.246 | 1.14
13 | Cc1ccc(N2C(=O)c3ccccc3[C@](C)(C(=O)NCC(C)C)[C@@H]2c2ccc(CO)cc2)nc1 | -1.09 | 0.917 (inactive) | -0.278 | -0.126 | 0.265 | 0.437 | -0.115 | -0.68 | -0.233 | -1.92
14 | O=C1c2ccccc2[C@@]2(Cc3ccccc3N(CC(F)(F)F)C2=O)[C@H](c2ccc(CO)cc2)N1C1CCCCC1 | -0.976 | -0.336 (inactive) | 0.157 | -0.122 | 0.807 | 0.31 | 0.48 | 0.588 | 0.759 | 0.709
15 | C=CC[C@]1(C(=O)NCC(O)CO)N=C(c2ccc(OCCCO)cc2)O[C@H]1c1ccccc1 (stereo not given in full) | 0.704 | 1.59 (inactive) | -0.0391 | -0.0877 | 0.793 | 3.04 | 1.3 | -0.126 | -1.43 | -0.49
16 | C=CCC(OC(C)=O)[C@@H]1[C@@H](N(Cc2cccc3ccccc23)C(=O)c2ccc(C)cc2)c2cc(OCCCO)ccc2N1C(=O)c1ccc(-c2ccccc2)cc1 (stereo not given in full) | -0.0575 | -0.0961 (inactive) | 0.102 | -0.0398 | 0.507 | 0.143 | -0.105 | -0.087 | 0.114 | -0.227
17 | CCN1C(C)=C(C(=O)OC)[C@@H](c2ccccc2)N2C(=O)[C@@]3(C(=O)OC)O[C@@]12[C@@H]1C(=O)N(c2ccccc2)C(=O)[C@@H]13 | 0.846 | -0.0754 (inactive) | -0.055 | -0.153 | 0.66 | 0.463 | 0.581 | 1.14 | 0.522 | 0.744
18 | CCOC(=O)C[C@H]1[C@H](OC(=O)c2cc3ccccc3oc2=O)[C@@H](NC(=O)c2ccc3ccccc3c2)c2cc(OCCCO)ccc2N1C(=O)c1ccc2ccccc2n1 | 0.668 | 0.575 (inactive) | 0.0842 | -0.122 | 0.426 | 0.193 | 0.155 | 0.325 | 0.731 | 0.536
19 | C=C(CCCC)/C(=C/C[C@H](OC(=O)c1ccncc1)c1cccc(OCCO)c1)c1cc(C(=O)OC)ccc1OC | -0.2 | -0.331 (inactive) | 0.074 | -0.131 | 0.0309 | 1.09 | -0.132 | 0.711 | 0.363 | 0.724
20 | CC(C)(C)OC(=O)CC[C@@]1(C(=O)NCc2ccccc2)N=C(c2ccc(OCCCO)cc2)O[C@@H]1c1ccccc1 | 0.974 | -0.216 (inactive) | 0.132 | 0.09 | 0.655 | 2.91 | 0.494 | 1.3 | -0.416 | 1.18
21 | O=C(N1CCCCC1)[C@@]1(CCS(=O)(=O)c2ccccc2)N=C(c2ccc(OCCCO)cc2)O[C@H]1c1ccccc1 | -0.0092 | -0.595 (inactive) | 0.0876 | -0.0872 | 0.663 | 3.28 | 0.343 | 1.29 | -0.58 | 0.639
22 | COc1ccc(-c2ccccc2[C@@H]2N[C@H](C(=O)O)CC[C@H]2C)cc1 | -0.497 | 0.3 (inactive) | -0.0647 | -0.131 | 0.0441 | 0.711 | -0.423 | 0.297 | 0.456 | 0.301
23 | CCC(=O)[C@]12O[C@@]3([C@@H]4C(=O)OCC[C@@H]41)N(Cc1ccccc1)C(C)=C(C(=O)OC)[C@@H](c1ccccc1)N3C2=O | 0.226 | -0.428 (inactive) | -0.207 | -0.164 | 0.463 | -0.859 | -0.242 | -1.07 | -0.334 | -1.17
24 | CCOC(=O)C[C@H]1[C@H](OC(=O)Cc2ccc3c(c2)OCO3)[C@@H](NC(=O)c2ccc3ccccc3c2)c2cc(OCCCO)ccc2N1C(=O)Cc1ccc(OC)cc1 | 0.897 | 0.563 (inactive) | 0.0284 | -0.0846 | 0.0553 | 1.54 | -0.333 | 0.952 | 0.472 | 0.684
25 | Cc1ccc([C@@H]2CC=C(C(=O)O)[C@H](c3ccccc3)N2S(=O)(=O)c2ccc(C)cc2)cc1 | 1.02 | 1.1 (inactive) | 0.254 | 0.0344 | 0.546 | 2.36 | 0.581 | 1.31 | -2.11 | 1.22
26 | CO[C@H]1O[C@H](CO)[C@@H](OC(=O)Nc2ccc3c(c2)OCO3)[C@H](OC(=O)Nc2ccccc2)[C@@H]1OC(=O)Nc1ccccc1 | 0.792 | 0.0474 (inactive) | -0.004 | -0.0952 | 0.743 | 3 | 0.982 | 1.29 | -0.0509 | 1.09
27 | CCCC/C=C/[C@H]([C@@H](O)Cc1ccccc1)N(CC#Cc1ccccc1)Cc1ccccc1Br | -0.861 | 0.911 (inactive) | -0.346 | -0.171 | -0.382 | 0.0748 | 0.006 | -0.61 | -1.64 | -0.89
28 | COc1ccc(C(=O)Nc2ccc(CN3C(=O)[C@]4(O[C@H](CCn5cc(CCO)nn5)[C@@H]([Si](C)(C)c5ccc(OC)cc5)[C@@H]4C)c4ccccc43)cc2)cc1 | -0.343 | -0.213 (inactive) | 0.391 | -0.0649 | 0.697 | 0.88 | -0.153 | 1.32 | 0.276 | 1.15
